This is part of a sample that, as a whole, favours compounds with a hit. Of some 79,000 tested, about 15% had one in any assay. Calls of active or inactive are those of the source. Cut-off read from the data, not from the text of the source: active = growth inhibition above about 70%; inactive = the rest.
Key:
[1] = NCI Yeast Anticancer Drug Screen. Data for the rad52 strain (AID 147);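 note: 0% = growth of vehicle-treated control cultures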; details: S. cerevisiae rad52 mutant growth inhibition, hits give high values
Method in brief: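 DNA repair-defective yeast; compound exposure; growth scored against vehicle controls.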

[2] = NCI Yeast Anticancer Drug Screen. Data for the wt1 strain (AID 149);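 note: 0% = growth of vehicle-treated wt1 cultures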; details: S. cerevisiae wt1 strain (SPY 50644) growth inhibition, hits give high values
Method in brief: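 Each compound is tested on wt1 yeast and the loss of growth versus vehicle gives the inhibition value.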

[3] = NCI Yeast Anticancer Drug Screen. Data for the rad50EPP+ strain (AID 151);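 note: 0% = growth of vehicle-treated control cultures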; details: S. cerevisiae rad50 mutant strain, hits give high values
Method in brief: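 rad50EPP+ yeast treated with test compounds. Readout: growth vs vehicle control.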

[4] = NCI Yeast Anticancer Drug Screen. Data for the mgt1 strain (AID 153); details: S. cerevisiae mgt1 mutant growth inhibition, hits give high values
Method in brief: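 Growth inhibition relative to vehicle controls was scored for the mgt1 yeast strain after compound exposure.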

[5] = NCI Yeast Anticancer Drug Screen. Data for the rad50 strain (AID 155);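 note: 0% = growth of vehicle-only cultures of the same strain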; details: S. cerevisiae rad50 strain growth inhibition, hits give high values
Method in brief: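 Vehicle-treated cultures provide the reference for the growth inhibition reported for compound-exposed, repair-deficient yeast.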

[6] = NCI Yeast Anticancer Drug Screen. Data for the mec2-1 strain (AID 157); details: S. cerevisiae mec2-1 strain, hits give high values
Method in brief: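 Growth inhibition is read against vehicle-treated controls after compound exposure of the mec2-1 yeast strain, which is defective in DNA damage repair or cell cycle control.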

[7] = NCI Yeast Anticancer Drug Screen. Data for the rad14 strain (AID 159);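 note: 0% = growth of vehicle-treated control cultures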; details: S. cerevisiae rad14 strain growth inhibition, hits give high values
Method in brief: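 Inhibition of growth is reported for a repair-deficient yeast mutant following compound treatment, calculated relative to cultures that received vehicle.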

[8] = NCI Yeast Anticancer Drug Screen. Data for the sgs1 mgt1 strain (AID 161);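 note: 0% = growth of cultures given vehicle only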; details: S. cerevisiae sgs1 mgt1 strain, hits give high values
Method in brief: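 Growth of a repair-deficient yeast mutant was monitored after compound treatment and expressed as inhibition relative to vehicle-treated cultures.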

[9] = NCI Yeast Anticancer Drug Screen. Data for the CLN2oe strain (AID 163);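 note: 0% = growth of vehicle-only control cultures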; details: S. cerevisiae CLN2oe strain, hits give high values
Method in brief: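 Compound-treated yeast; growth vs vehicle ctrl = % inhibition. Genetically altered strain (cell-cycle control).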

[10] = NCI Yeast Anticancer Drug Screen. Data for the cln2 rad14 strain (AID 165);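 note: 0% = growth equal to vehicle treated cultures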; details: S. cerevisiae cln2 rad14 strain, hits give high values
Method in brief: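 Growth inhibition, relative to vehicle-treated controls, is the read-out. The test organism is a yeast strain with defined genetic alterations, cln2 rad14.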

[11] = NCI Yeast Anticancer Drug Screen. Data for the bub3 strain (AID 167); details: S. cerevisiae bub3 mutant strain, hits give high values
Method in brief: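 Mutant yeast screening strain plus compound; vehicle-treated cultures serve as the 0% inhibition reference.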

[12] = NCI Yeast Anticancer Drug Screen. Data for the wt2 strain (AID 169); details: S. cerevisiae wt2 strain growth inhibition, hits give high values
Method in brief: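 Compound exposure of yeast; growth compared with vehicle controls; inhibition reported.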

[13] = NCI Yeast Anticancer Drug Screen. Data for the mlh1 strain (AID 171);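 note: 0% = growth of vehicle-treated control cultures of the same strain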; details: S. cerevisiae mlh1 strain growth inhibition, hits give high values
Method in brief: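 Compounds are applied to a genetically altered yeast strain, and its growth is compared with that of vehicle-treated cultures to give percent inhibition.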

[14] = NCI Yeast Anticancer Drug Screen. Data for the sgs1 strain (AID 173);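 note: 0% = growth of vehicle-only control cultures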; details: S. cerevisiae sgs1 mutant, hits give high values
Method in brief: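 Compounds applied to genetically altered yeast; growth compared with vehicle-treated cultures to give % inhibition.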

[15] = NCI Yeast Anticancer Drug Screen. Data for the mlh1 rad18 strain (AID 175); details: S. cerevisiae mlh1 rad18 strain growth inhibition, hits give high values
Method in brief: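 Cells of a genetically altered yeast strain, deficient in DNA damage repair, were treated with compound. Their growth was then compared with that of vehicle-treated cultures to give inhibition.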

[16] = NCI Yeast Anticancer Drug Screen. Data for the rad18 strain (AID 177); details: S. cerevisiae rad18 mutant growth inhibition, hits give high values
Method in brief: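 Compounds are applied to a repair-deficient yeast strain, and growth is compared with that of vehicle-treated cultures to give percent inhibition.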

[17] = at 5.0 µM (retest, dose inferred, filed as 0.5)
[18] = at 50.0 µM (retest, dose inferred, filed as 5.0)

Measured: growth inhibition

Cn1ccnc1Oc1ccc(Cl)cc1
inactive: [1]; at 1.2 µM -7% | [1]; at 3.7 µM -11% | [1]; at 11.0 µM 7% | [1]; at 33.0 µM 61% | [2]; at 1.2 µM 1% | [2]; at 3.7 µM 5% | [2]; at 11.0 µM 22% | [2]; at 33.0 µM 50% | [3]; at 1.2 µM -5% | [3]; at 3.7 µM -22% | [3]; at 11.0 µM 0% | [3]; at 33.0 µM 30% | [3]; at 100.0 µM 37% | [4]; at 1.2 µM -4% | [4]; at 3.7 µM -5% | [4]; at 11.0 µM 0% | [4]; at 33.0 µM 15% | [5]; at 1.2 µM -9% | [5]; at 3.7 µM -9% | [5]; [17] -121% | [5]; at 11.0 µM 3% | [6]; at 1.2 µM -2% | [6]; at 3.7 µM 0% | [6]; [17] -46% | [6]; at 11.0 µM 4% | [6]; at 33.0 µM 17% | [6]; [18] 26% | [6]; at 50.0 µM 58.3% | [7]; at 1.2 µM -5% | [7]; at 3.7 µM 4% | [7]; at 11.0 µM 26% | [7]; at 33.0 µM 46% | [8]; [17] -61% | [8]; [18] 37% | [8]; at 50.0 µM 32.1% | [9]; at 1.2 µM -8% | [9]; at 3.7 µM -3% | [9]; at 11.0 µM -2% | [9]; at 33.0 µM 16% | [10]; [17] -52% | [10]; [18] -6% | [10]; at 50.0 µM -55.4% | [11]; at 1.2 µM -6% | [11]; at 3.7 µM -3% | [11]; [17] -65% | [11]; at 11.0 µM 0% | [11]; at 33.0 µM 25% | [11]; [18] 55% | [11]; at 50.0 µM 38.1% | [12]; at 1.2 µM -7% | [12]; at 3.7 µM 7% | [12]; at 11.0 µM 30% | [13]; at 1.2 µM -11% | [13]; at 3.7 µM -4% | [13]; at 11.0 µM 0% | [13]; at 33.0 µM 45% | [14]; at 1.2 µM -15% | [14]; at 3.7 µM -5% | [14]; at 11.0 µM 15% | [15]; [17] -131% | [16]; at 1.2 µM -7% | [16]; at 3.7 µM -1% | [16]; at 11.0 µM 6% | [16]; at 33.0 µM 55%
active: [1]; at 100.0 µM 97% | [2]; at 100.0 µM 97% | [4]; at 100.0 µM 98% | [5]; at 33.0 µM 76% | [5]; [18] 83% | [5]; at 50.0 µM 81.2% | [5]; at 100.0 µM 97% | [6]; at 100.0 µM 97% | [7]; at 100.0 µM 98% | [9]; at 100.0 µM 93% | [11]; at 100.0 µM 97% | [12]; at 33.0 µM 78% | [12]; at 100.0 µM 99% | [13]; at 100.0 µM 98% | [14]; at 33.0 µM 83% | [14]; at 100.0 µM 98% | [15]; [18] 74% | [15]; at 50.0 µM 89.2% | [16]; at 100.0 µM 97%

COc1ccc(NC(=S)N/N=C(\c2ccccc2)c2ccccn2)cc1
active: [1]; at 100.0 µM 96% | [2]; at 100.0 µM 95% | [4]; at 100.0 µM 95% | [5]; [18] 89% | [5]; at 100.0 µM 95% | [6]; [18] 75% | [6]; at 50.0 µM 74.7% | [6]; at 100.0 µM 95% | [7]; at 100.0 µM 95% | [8]; [18] 91% | [8]; at 50.0 µM 78.3% | [9]; at 100.0 µM 95% | [10]; [18] 88% | [10]; at 50.0 µM 79.2% | [11]; [18] 90% | [11]; at 50.0 µM 83.9%
inactive: [1]; at 1.2 µM -3% | [1]; at 3.7 µM -3% | [1]; at 11.0 µM -3% | [1]; at 33.0 µM 59% | [2]; at 1.2 µM -4% | [2]; at 3.7 µM -3% | [2]; at 11.0 µM -3% | [2]; at 33.0 µM 50% | [3]; at 1.2 µM 0% | [3]; at 3.7 µM 4% | [3]; at 11.0 µM 5% | [3]; at 33.0 µM 3% | [3]; at 100.0 µM 55% | [4]; at 1.2 µM -1% | [4]; at 3.7 µM -6% | [4]; at 11.0 µM 8% | [4]; at 33.0 µM 52% | [5]; at 1.2 µM 0% | [5]; at 3.7 µM 1% | [5]; [17] 12% | [5]; at 11.0 µM -34% | [5]; at 33.0 µM 59% | [5]; at 50.0 µM 68.1% | [6]; at 1.2 µM 0% | [6]; at 3.7 µM -7% | [6]; [17] 13% | [6]; at 11.0 µM -5% | [6]; at 33.0 µM 61% | [7]; at 1.2 µM -4% | [7]; at 3.7 µM -4% | [7]; at 11.0 µM -6% | [7]; at 33.0 µM 65% | [8]; [17] -34% | [9]; at 1.2 µM -1% | [9]; at 3.7 µM -4% | [9]; at 11.0 µM -4% | [9]; at 33.0 µM 55% | [10]; [17] 33% | [11]; at 1.2 µM -6% | [11]; at 3.7 µM 4% | [11]; [17] 35% | [11]; at 11.0 µM 4% | [11]; at 33.0 µM -4% | [11]; at 100.0 µM 66%

Reference: PubChem BioAssay (NCI)
